Measurements as given in PubChem BioAssay AID1159580 (chemical genetic matrix, 2015).
“And” between values parts separate entries of the source, which are not always exact repeats. Equal entries are not always repeated. Screen size: about 5,500 compounds; about 2,000 (36%) were called active. Another 18% or so got no clear call; they are omitted. Cut-off read from the data, not from the text of the source: active = normalized growth mostly below about 0.91 (no sharp cut-off); inconclusive = no clear call, values can overlap the other calls; inactive = mostly above about 0.92. The list shows a part of the results.

Experiment: chemical genetic growth profiling, strain panel (AID 1159580);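 note: tested at 20 µM; growth read once vehicle control cultures reached saturation at 30 °C; 1 = growth at the plate median or of vehicle wells; lower values mean less growth of the strain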
Conditions: S. cerevisiae deletion strains, growth OD

Measured: normalized growth

C[C@H]1CC2C([C@@H](O)C[C@@]3(C)C2CC[C@]3(O)C(=O)CO)[C@@]2(C)C=CC(=O)C=C12 (stereo partly specified)
inactive: locus YAL013W, strain DEP1, active compounds read low 0.994 | locus YAL021C, strain ccr4, active compounds read low 1.01 | locus YAL026C, strain drs2, active compounds read low 1.02 | locus YAL030W, strain snc1, active compounds read low 1 | locus YBL061C, strain skt5, active compounds read low 0.991 | locus YBR009C, strain hhf1, active compounds read low 1.01 | locus YBR021W, strain FUR4, active compounds read low 0.972 | locus YBR023C, strain chs3, active compounds read low 1.01 | locus YBR171W, strain sec66, active compounds read low 0.993 | locus YBR229C, strain ROT2, active compounds read low 0.993 | locus YBR231C, strain swc5, active compounds read low 0.977 | locus YBR279W, strain paf1, active compounds read low 1.01 | locus YCL011C, strain gbp2, active compounds read low 1.03 | locus YCL016C, strain dcc1, active compounds read low 1.01 | locus YCL029C, strain bik1, active compounds read low 1.03 | locus YCL061C, strain MRC1, active compounds read low 0.999 | locus YCL069W, strain vba3, active compounds read low 0.993 | locus YCR088W, strain abp1, active compounds read low 1 | locus YDL005C, strain med2, active compounds read low 0.987 | locus YDL035C, strain GPR1, active compounds read low 0.993 | locus YDL040C, strain nat1, active compounds read low 1 | locus YDL074C, strain BRE1, active compounds read low 1.02 | locus YDL101C, strain DUN1, active compounds read low 1.01 | locus YDL134C, strain PPH21, active compounds read low 0.996 | locus YDL185W, strain tfp1, active compounds read low 1.01 | locus YDL192W, strain arf1, active compounds read low 1.01 | locus YDR001C, strain nth1, active compounds read low 1 | locus YDR069C, strain doa4, active compounds read low 0.994 | locus YDR101C, strain arx1, active compounds read low 1.02 | locus YDR137W, strain rgp1, active compounds read low 0.993 | locus YDR150W, strain NUM1, active compounds read low 0.988 | locus YDR159W, strain sac3, active compounds read low 1.01 | locus YDR162C, strain NBP2, active compounds read low 0.995 | locus YDR195W, strain ref2 0.934 | locus YDR297W, strain sur2, active compounds read low 0.987 | locus YDR318W, strain mcm21, active compounds read low 1.03 | locus YDR334W, strain swr1, active compounds read low 0.997 | locus YDR335W, strain msn5, active compounds read low 1 | locus YDR388W, active compounds read low 1.02 | locus YDR392W, strain spt3, active compounds read low 1.02 | locus YDR502C, strain sam2, active compounds read low 1.01 | locus YEL003W, strain gim4, active compounds read low 0.984 | locus YEL037C, strain rad23, active compounds read low 1 | locus YEL061C, strain CIN8 (second series), active compounds read low 1.01 | locus YEL061C, strain CIN8, active compounds read low 0.993 | locus YER015W, strain faa2, active compounds read low 1.01 | locus YER016W, strain bim1, active compounds read low 1 | locus YER110C, active compounds read low 1.01 | locus YER111C, strain swi4, active compounds read low 1 | locus YER155C, strain BEM2 (second series), active compounds read low 0.989 | locus YER155C, strain BEM2, active compounds read low 0.996 | locus YER167W, strain BCK2, active compounds read low 0.996 | locus YFR010W, strain ubp6, active compounds read low 0.982 | locus YGL078C, strain dbp3, active compounds read low 1.02 | locus YGL086W, strain mad1, active compounds read low 0.999 | locus YGL167C, strain pmr1, active compounds read low 0.988 | locus YGL173C, strain kem1, active compounds read low 0.986 | locus YGL227W, strain vid30, active compounds read low 0.992 | locus YGL240W, strain doc1, active compounds read low 0.972 | locus YGL248W, strain PDE1, active compounds read low 1 | locus YGL253W, strain hxk2, active compounds read low 0.997 | locus YGR078C, strain PAC10, active compounds read low 0.984 | locus YGR135W, strain pre9, active compounds read low 1.04 | locus YGR229C, strain SMI1, active compounds read low 0.986 | locus YGR252W, strain gcn5, active compounds read low 0.947 | locus YHR013C, strain ard1, active compounds read low 0.997 | locus YHR027C, strain rpn1, active compounds read low 1 | locus YHR030C, strain SLT2, active compounds read low 0.994 and 1.07 | locus YHR079C, strain IRE1 (second series), active compounds read low 1.02 | locus YHR079C, strain IRE1, active compounds read low 1.07 | locus YHR094C, strain hxt1, active compounds read low 1.02 | locus YHR129C, strain ARP1, active compounds read low 1 | locus YHR142W, strain chs7, active compounds read low 0.997 | locus YHR200W, strain rpn10, active compounds read low 1.01 | locus YIL066C, strain RNR3, active compounds read low 1 | locus YIL073C, strain SPO22, active compounds read low 1.01 | locus YIL125W, strain kgd1, active compounds read low 1 | locus YIR030C, strain dcg1, active compounds read low 1.02 | locus YJL092W, strain hpr5, active compounds read low 0.989 | locus YJL095W, strain BCK1 (second series), active compounds read low 0.997 | locus YJL095W, strain BCK1, active compounds read low 1.03 | locus YJL115W, strain asf1, active compounds read low 1 | locus YJL129C, strain trk1, active compounds read low 0.987 | locus YJL134W, strain LCB3, active compounds read low 1 | locus YJL154C, strain vps35, active compounds read low 1.01 | locus YJL164C, strain tpk1, active compounds read low 1.01 | locus YJL166W, strain qcr8, active compounds read low 0.97 | locus YJL168C, strain set2, active compounds read low 1.01 | locus YJL187C, strain SWE1 (second series), active compounds read low 1.01 | locus YJR043C, strain POL32, active compounds read low 1.01 | locus YJR066W, strain TOR1, active compounds read low 1.02
